According to PubChem BioAssay (NCI):
The panel holds about 83,000 compounds, 20% with a hit somewhere; the sample as a whole holds those more often.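 Single-dose data. Exposure time 48 hours. Values below 10 considered active.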 Calls of active or inactive are those of the source.

Tests used:
Experiment in all cases: NCI-60 one-dose screen, 48 h (100 = growth as untreated, 0 = no growth, -100 = all killed)
Conditions in all cases: 10 µM unless noted
HCT-15 colon = system: HCT-15 colon
HT29 colon = system: HT29 colon
SNB-75 CNS = system: SNB-75 CNS
SNB-19 CNS = system: SNB-19 CNS
U251 CNS = system: U251 CNS
PC-3 prostate = system: PC-3 prostate
SK-MEL-5 melanoma = system: SK-MEL-5 melanoma
UACC-62 melanoma = system: UACC-62 melanoma
LOX IMVI melanoma = system: LOX IMVI melanoma
SK-MEL-28 melanoma = system: SK-MEL-28 melanoma

Measured: growth

C=C(C)[C@@H]1CC[C@]2(C(N)=O)CC[C@]3(C)[C@H](CC[C@@H]4[C@@]5(C)CCCNC(C)(C)[C@@H]5CC[C@]43C)[C@@H]12
inactive: HCT-15 colon 50.2% | HT29 colon 16.4% | SNB-75 CNS 76% | SNB-19 CNS 87.3% | U251 CNS 58.7% | PC-3 prostate 50.3% | SK-MEL-5 melanoma 67.2% | UACC-62 melanoma 87.4% | LOX IMVI melanoma 76.9% | SK-MEL-28 melanoma 85.1%

CN(C)CCCn1c2c(c3cc(-c4cccc(S(N)(=O)=O)c4)ccc3c1=O)C(=O)c1ccccc1-2
inactive: HCT-15 colon 61.7% | SNB-75 CNS 59.1% | SNB-19 CNS 64.8% | U251 CNS 47.5% | PC-3 prostate 67.3% | SK-MEL-5 melanoma 85.3% | UACC-62 melanoma 77.3% | LOX IMVI melanoma 56.3% | SK-MEL-28 melanoma 113%
active: HT29 colon -6.96%

COc1ccc(-c2nnc(N3CCN(C(=O)CN4CCN(c5ccccc5)CC4)CC3)nc2-c2ccc(OC)cc2)cc1
active: HT29 colon 3.46% | PC-3 prostate 7.93% | SK-MEL-5 melanoma 8.21%
inactive: HCT-15 colon 18.5% | SNB-75 CNS 49.9% | SNB-19 CNS 53.5% | U251 CNS 37% | UACC-62 melanoma 52.1% | LOX IMVI melanoma 41.2% | SK-MEL-28 melanoma 56.5%

C=C(C)[C@@H]1CC[C@]2(C(=O)NCCCO)CC[C@]3(C)[C@H](CC[C@@H]4[C@@]5(C)CCCNC(C)(C)[C@@H]5CC[C@]43C)[C@@H]12
active: HT29 colon 7.18%
inactive: HCT-15 colon 68.6% | SNB-75 CNS 72.2% | SNB-19 CNS 85.4% | U251 CNS 53.7% | PC-3 prostate 49.2% | SK-MEL-5 melanoma 13% | UACC-62 melanoma 83.8% | LOX IMVI melanoma 78.7% | SK-MEL-28 melanoma 51.3%

N#Cc1c(NC(=O)c2cccs2)[n+]([O-])c2cc(C(F)(F)F)ccc2[n+]1[O-]
inactive: HCT-15 colon 117% | HT29 colon 107% | SNB-75 CNS 92.6% | SNB-19 CNS 106% | U251 CNS 104% | PC-3 prostate 65.1% | SK-MEL-5 melanoma 58% | UACC-62 melanoma 96.8% | LOX IMVI melanoma 94.7% | SK-MEL-28 melanoma 120%

O=C(O)C(C(=O)O)c1cccc2ccccc12
inactive: HCT-15 colon 104% | HT29 colon 94.9% | SNB-75 CNS 99.3% | SNB-19 CNS 98.3% | U251 CNS 99.5% | PC-3 prostate 100% | SK-MEL-5 melanoma 103% | UACC-62 melanoma 96.8% | LOX IMVI melanoma 97.4% | SK-MEL-28 melanoma 111%

Nc1n[nH]c2cccc(C#Cc3cccc(NC(=O)c4cc(N5CCOCC5)cc(C(F)(F)F)c4)c3)c12
inactive: HCT-15 colon 36.9% | HT29 colon 22.6% | SNB-75 CNS 71.5% | SNB-19 CNS 83.9% | U251 CNS 56.3% | PC-3 prostate 69% | SK-MEL-5 melanoma 55.7% | UACC-62 melanoma 14% | LOX IMVI melanoma 18.6% | SK-MEL-28 melanoma 24.5%

S=c1ssnc1-c1cc2ccccc2o1
inactive: HCT-15 colon 71.1% | HT29 colon 56.6% | SNB-75 CNS 80.8% | SNB-19 CNS 82% | U251 CNS 91.5% | PC-3 prostate 14.9% | SK-MEL-5 melanoma 68.7% | UACC-62 melanoma 86.6% | LOX IMVI melanoma 60.5% | SK-MEL-28 melanoma 93.2%

CCOC(=O)c1sc(/N=C2\NC(=O)/C(=C/c3ccc(N4CCN(C)CC4)cc3)S2)nc1C
inactive: HCT-15 colon 95.9% | HT29 colon 86.9% | SNB-75 CNS 101% | SNB-19 CNS 104% | U251 CNS 106% | PC-3 prostate 102% | SK-MEL-5 melanoma 98% | UACC-62 melanoma 113% | LOX IMVI melanoma 65.7% | SK-MEL-28 melanoma 113%

Nc1ccc(C2=NN(C(=O)c3cc(-c4ccc(Cl)cc4)nc4ccccc34)C(c3ccc(Cl)cc3)C2)cc1 (stereo not given)
inactive: HCT-15 colon 26.3% | HT29 colon 11.5% | SNB-75 CNS 67.5% | SNB-19 CNS 30.5% | U251 CNS 31.5% | PC-3 prostate 23.3% | SK-MEL-5 melanoma 28.3% | UACC-62 melanoma 38% | LOX IMVI melanoma 48.3% | SK-MEL-28 melanoma 65%

O=C(CN1N=C(c2ccc(F)cc2)CCC1=O)Nc1nccs1
inactive: HCT-15 colon 99.3% | HT29 colon 87% | SNB-75 CNS 92.2% | SNB-19 CNS 91.4% | U251 CNS 101% | PC-3 prostate 88.3% | SK-MEL-5 melanoma 98.4% | UACC-62 melanoma 92.5% | LOX IMVI melanoma 98.9% | SK-MEL-28 melanoma 109%

CC(=O)Nc1nc2c(c(N)c1C#N)C(c1cccc(Cl)c1)C1=C(CCCC1=O)N2c1sc2c(c1C#N)CCCC2 (stereo not given)
inactive: HCT-15 colon 30.1% | HT29 colon 29.4% | SNB-75 CNS 81% | SNB-19 CNS 69.7% | U251 CNS 42.3% | PC-3 prostate 20.8% | SK-MEL-5 melanoma 61.5% | UACC-62 melanoma 59.8% | LOX IMVI melanoma 51.5% | SK-MEL-28 melanoma 82.4%

NCCCn1c2c(c3cc(-c4ccn[nH]4)ccc3c1=O)C(=O)c1ccccc1-2
active: HT29 colon 9.31%
inactive: HCT-15 colon 31.2% | SNB-75 CNS 42.2% | SNB-19 CNS 55% | U251 CNS 37.1% | PC-3 prostate 50% | SK-MEL-5 melanoma 58.4% | UACC-62 melanoma 78% | LOX IMVI melanoma 47.1% | SK-MEL-28 melanoma 111%

C=C1C(=O)O[C@H]2[C@H]1CC/C(COC(=O)/C=C/c1cccnc1)=C\CC[C@@]1(C)O[C@@H]21
active: HCT-15 colon 3.01%
inactive: HT29 colon 11.1% | SNB-75 CNS 72.2% | SNB-19 CNS 75.2% | U251 CNS 57.7% | PC-3 prostate 57.5% | SK-MEL-5 melanoma 68.2% | UACC-62 melanoma 41.1% | LOX IMVI melanoma 30.7% | SK-MEL-28 melanoma 43.7%

COc1ccccc1Nc1nnc(-c2ccc(Cl)cc2)o1
inactive: HCT-15 colon 33.1% | HT29 colon 16.1% | SNB-75 CNS 55.1% | SNB-19 CNS 46.4% | U251 CNS 34.4% | PC-3 prostate 56.7% | SK-MEL-5 melanoma 37.6% | UACC-62 melanoma 51.8% | LOX IMVI melanoma 51.7% | SK-MEL-28 melanoma 64%

O=c1nc(-c2ccccc2)c2cc(-c3ccc(N4CCCC4)nc3)ccc2[nH]1
inactive: HCT-15 colon 44% | HT29 colon 30.7% | SNB-75 CNS 66.1% | SNB-19 CNS 66.4% | U251 CNS 67.5% | PC-3 prostate 65.7% | SK-MEL-5 melanoma 40.4% | UACC-62 melanoma 57.2% | LOX IMVI melanoma 57.2% | SK-MEL-28 melanoma 82.3%

COc1ccc(C(=O)c2cc(OC)c(OC)c(OC)c2)cc1OC(=O)C(Cl)(Cl)Cl
inactive: HT29 colon 13.4% | SNB-75 CNS 58% | SNB-19 CNS 23.5% | PC-3 prostate 10.2% | UACC-62 melanoma 39.8% | LOX IMVI melanoma 15.1% | SK-MEL-28 melanoma 51.6%
active: HCT-15 colon 8.84% | U251 CNS 5.44% | SK-MEL-5 melanoma -24.1%

COc1ccc(C(=O)c2cc(OC)c(C)c(OC)c2)cc1OC(=O)CCl
active: SK-MEL-5 melanoma 9.8%
inactive: HCT-15 colon 12.4% | HT29 colon 55.6% | SNB-75 CNS 38.1% | SNB-19 CNS 28.4% | U251 CNS 17.1% | PC-3 prostate 13.4% | UACC-62 melanoma 38% | LOX IMVI melanoma 21.8% | SK-MEL-28 melanoma 49.5%

CCN(CC)c1ccc2c(c1)Oc1nc(N)c(C#N)c(N)c1C2Sc1ccc(OC)cc1 (stereo not given)
active: HCT-15 colon 2.89% | HT29 colon -61.6% | SNB-75 CNS -10% | U251 CNS -36.4% | PC-3 prostate 1.15% | SK-MEL-5 melanoma 1.93% | UACC-62 melanoma -16.9% | LOX IMVI melanoma -63.6%
inactive: SNB-19 CNS 20.9% | SK-MEL-28 melanoma 29.3%

NS(=O)(=O)c1ccc(-n2ncc(NC(=O)Nc3ccc(S(=O)(=O)Nc4nccs4)cc3)c2-c2ccccc2)cc1
inactive: HCT-15 colon 104% | HT29 colon 99.9% | SNB-75 CNS 65.7% | SNB-19 CNS 103% | U251 CNS 102% | PC-3 prostate 111% | SK-MEL-5 melanoma 105% | UACC-62 melanoma 98.4% | LOX IMVI melanoma 101% | SK-MEL-28 melanoma 102%

C=C1C(=O)O[C@H]2[C@H]1CC/C(COC(=O)c1cccnc1)=C\CC[C@@]1(C)O[C@@H]21
inactive: HCT-15 colon 34.4% | HT29 colon 33.5% | SNB-75 CNS 83.4% | SNB-19 CNS 90.2% | U251 CNS 88.5% | PC-3 prostate 66.1% | SK-MEL-5 melanoma 88.9% | UACC-62 melanoma 69.5% | LOX IMVI melanoma 75% | SK-MEL-28 melanoma 89%

C=C1C(=O)O[C@H]2[C@H]1CC/C(COC(=O)NCc1nc3ccccc3[nH]1)=C\CC[C@@]1(C)O[C@@H]21
inactive: HCT-15 colon 103% | HT29 colon 63.8% | SNB-75 CNS 91.9% | SNB-19 CNS 98.6% | U251 CNS 92.9% | PC-3 prostate 85.6% | SK-MEL-5 melanoma 97% | UACC-62 melanoma 80% | LOX IMVI melanoma 75.9% | SK-MEL-28 melanoma 73.1%

CC(/C=C/c1ccccc1)=N/NC(=O)c1ccncc1
inactive: HCT-15 colon 100% | HT29 colon 108% | SNB-75 CNS 97.7% | SNB-19 CNS 102% | U251 CNS 98.3% | PC-3 prostate 92.5% | SK-MEL-5 melanoma 100% | UACC-62 melanoma 94.1% | LOX IMVI melanoma 99.5% | SK-MEL-28 melanoma 118%

CO[C@@]12C=C[C@@]34CCC(=O)N3c3ccccc3[C@@H](O1)C4C2
inactive: HCT-15 colon 104% | HT29 colon 101% | SNB-75 CNS 90.5% | SNB-19 CNS 99.1% | U251 CNS 99.7% | PC-3 prostate 100% | SK-MEL-5 melanoma 104% | UACC-62 melanoma 94.5% | LOX IMVI melanoma 96.9% | SK-MEL-28 melanoma 113%
